Targets with a hit are over-represented here; the source holds about 7,900 in all. About 0.6% of all pairs of compound and target were hits. A number with no mark means an inactive call.

Data on 13 targets can be found in the supplement of paper PMC10849652.

Holding throughout (assay): log2 fold change, soluble protein after heating vs DMSO (PISA); higher = thermal stabilisation; K562 cells, 10 uM, 30 min; active = over 0.2 and 3.5 SD of the protein, either way, in both replicates (recomputed)
Compound in assay [1]: CS(=O)(=O)c1ccc(-c2cnc(N)c(C(=O)Nc3ccccc3)n2)cc1
A digest of the protocol:
(§1)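 K562 cells at 2×10^6 cells/mL were exposed to 10 μM compound for 30 min, then aliquots were heated for 3 min across 48°C-58°C, pooled, and extracted in PBS containing 0.5% NP-40 at 4°C. The supernatant after 21,000xg for 90 min was taken as soluble protein and measured by TMTpro 16plex LC-MS/MS with channel sums equalised. Thermal stability is reported relative to control samples, with values from duplicates. Fold changes are given on a log2 scale.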

Compound in the next assay: C[C@@H](Oc1cc(-c2cnn(C3CCNCC3)c2)cnc1N)c1c(Cl)ccc(F)c1Cl [crizotinib]
The procedure, abridged: as §1

Compound in assay [2]: C[C@@H]1COCCN1C2=NC(=NC(=C2)C3(CC3)S(=O)(=O)C)C4=C5C=CNC5=CC=C4
A digest of the protocol:
as §1

Compound in assay [3]: C[C@H](C1=CC=C(C=C1)C(=O)NC2=C3C=CNC3=NC=C2)N
A digest of the protocol: as §1

Compound in another assay: Cc1cc(Nc2cc(CN3CCOCC3)c3nc(C)c(Cc4ccc(Cl)cc4F)n3n2)n[nH]1 [gandotinib]
The procedure, abridged:
as §1

Compound in another assay: Cc1cc(Nc2cc(N3CCN(C)CC3)nc(Sc3ccc(NC(=O)C4CC4)cc3)n2)n[nH]1 [tozasertib]
A digest of the protocol: as §1

Compound in another assay: Cc1ccc(-n2nc(C(C)(C)C)cc2NC(=O)Nc2ccc(OCCN3CCOCC3)c3ccccc23)cc1 [doramapimod]
A digest of the protocol: as §1

Compound in the next assay: Cc1ccc(C(=O)N(CCCN)[C@@H](c2nc3cc(Cl)ccc3c(=O)n2Cc2ccccc2)C(C)C)cc1 [ispinesib]
A digest of the protocol:
as §1

Compound in another assay: C[C@H](Nc1ncnc2nc[nH]c12)c1cc2cccc(Cl)c2c(=O)n1-c1ccccc1 [duvelisib]
A digest of the protocol: as §1

Compound in assay [4]: Cc1cc(SCc2sc(-c3ccc(C(F)(F)F)cc3)nc2C)ccc1OCC(=O)O
A digest of the protocol:
as §1

Sequence of UniProt Q6PID6 (Q6PID6 whole entry, looked up): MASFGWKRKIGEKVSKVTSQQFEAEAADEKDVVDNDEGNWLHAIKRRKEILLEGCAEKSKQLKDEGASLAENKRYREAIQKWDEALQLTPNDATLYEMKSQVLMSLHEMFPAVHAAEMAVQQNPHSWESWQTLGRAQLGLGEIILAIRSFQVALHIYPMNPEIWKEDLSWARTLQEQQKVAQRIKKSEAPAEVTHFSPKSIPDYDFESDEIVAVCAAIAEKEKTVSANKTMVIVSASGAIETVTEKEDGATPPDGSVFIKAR
Sequence of UniProt Q6NXR4 (Q6NXR4 whole entry, looked up): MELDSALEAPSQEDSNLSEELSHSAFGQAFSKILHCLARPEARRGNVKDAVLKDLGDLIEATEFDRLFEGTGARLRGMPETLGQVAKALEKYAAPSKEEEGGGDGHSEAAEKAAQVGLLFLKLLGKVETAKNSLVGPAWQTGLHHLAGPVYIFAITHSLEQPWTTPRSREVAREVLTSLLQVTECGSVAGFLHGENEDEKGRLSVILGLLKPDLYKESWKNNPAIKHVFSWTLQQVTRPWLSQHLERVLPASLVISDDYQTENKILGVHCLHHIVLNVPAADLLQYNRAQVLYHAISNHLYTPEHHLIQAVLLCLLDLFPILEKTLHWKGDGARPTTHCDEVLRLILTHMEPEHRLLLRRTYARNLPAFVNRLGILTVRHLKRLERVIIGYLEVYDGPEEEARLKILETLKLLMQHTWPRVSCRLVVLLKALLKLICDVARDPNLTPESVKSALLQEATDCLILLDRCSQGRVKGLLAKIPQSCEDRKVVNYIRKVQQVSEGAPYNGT
Sequence of UniProt Q9NX61 (Q9NX61 whole entry, looked up): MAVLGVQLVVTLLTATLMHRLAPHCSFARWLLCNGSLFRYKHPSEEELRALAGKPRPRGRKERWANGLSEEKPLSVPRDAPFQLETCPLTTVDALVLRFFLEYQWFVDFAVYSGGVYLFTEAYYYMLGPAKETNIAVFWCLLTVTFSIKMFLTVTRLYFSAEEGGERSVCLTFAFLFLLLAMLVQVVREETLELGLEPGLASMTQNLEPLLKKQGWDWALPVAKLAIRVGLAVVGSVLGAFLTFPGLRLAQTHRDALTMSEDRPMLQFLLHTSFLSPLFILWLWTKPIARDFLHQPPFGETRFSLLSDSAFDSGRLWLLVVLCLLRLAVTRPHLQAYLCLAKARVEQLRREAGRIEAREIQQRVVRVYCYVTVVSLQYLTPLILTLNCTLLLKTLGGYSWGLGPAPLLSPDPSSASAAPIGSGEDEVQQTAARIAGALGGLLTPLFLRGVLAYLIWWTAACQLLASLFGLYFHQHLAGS
Sequence of UniProt Q5R3I4 (Q5R3I4 whole entry, looked up): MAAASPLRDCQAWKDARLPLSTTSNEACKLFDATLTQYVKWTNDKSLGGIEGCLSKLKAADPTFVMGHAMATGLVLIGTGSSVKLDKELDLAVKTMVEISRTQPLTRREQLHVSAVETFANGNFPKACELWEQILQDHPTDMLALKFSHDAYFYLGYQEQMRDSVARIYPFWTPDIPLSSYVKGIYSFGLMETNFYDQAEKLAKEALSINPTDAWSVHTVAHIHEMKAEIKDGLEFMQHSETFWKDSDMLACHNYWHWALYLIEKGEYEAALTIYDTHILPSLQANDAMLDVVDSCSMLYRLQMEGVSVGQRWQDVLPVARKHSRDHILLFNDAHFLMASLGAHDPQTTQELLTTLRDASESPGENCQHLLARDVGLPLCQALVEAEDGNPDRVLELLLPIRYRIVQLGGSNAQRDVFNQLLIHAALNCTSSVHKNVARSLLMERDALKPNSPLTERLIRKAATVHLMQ
Sequence of UniProt Q96HV5 (Q96HV5 whole entry, looked up): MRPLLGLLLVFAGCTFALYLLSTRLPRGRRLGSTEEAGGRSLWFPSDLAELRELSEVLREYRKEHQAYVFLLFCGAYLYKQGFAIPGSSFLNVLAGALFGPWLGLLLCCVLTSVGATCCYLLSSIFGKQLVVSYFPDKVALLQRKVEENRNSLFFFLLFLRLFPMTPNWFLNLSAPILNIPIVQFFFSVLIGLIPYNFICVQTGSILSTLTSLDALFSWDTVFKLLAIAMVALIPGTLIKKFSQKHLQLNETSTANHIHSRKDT
Sequence of UniProt Q9C037 (Q9C037 whole entry, looked up): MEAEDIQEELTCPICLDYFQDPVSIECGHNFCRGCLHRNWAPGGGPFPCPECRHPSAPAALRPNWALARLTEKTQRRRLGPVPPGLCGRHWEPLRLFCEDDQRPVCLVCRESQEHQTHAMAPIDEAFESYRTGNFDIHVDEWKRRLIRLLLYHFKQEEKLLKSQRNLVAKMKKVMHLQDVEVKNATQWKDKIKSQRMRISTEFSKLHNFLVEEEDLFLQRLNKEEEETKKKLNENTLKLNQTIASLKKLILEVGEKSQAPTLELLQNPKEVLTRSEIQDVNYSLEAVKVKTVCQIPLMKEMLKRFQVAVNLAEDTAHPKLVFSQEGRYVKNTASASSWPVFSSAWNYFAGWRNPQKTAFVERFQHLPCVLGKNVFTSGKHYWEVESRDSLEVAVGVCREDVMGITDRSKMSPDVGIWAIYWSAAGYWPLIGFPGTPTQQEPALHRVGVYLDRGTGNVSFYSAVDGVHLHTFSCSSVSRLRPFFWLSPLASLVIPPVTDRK
Sequence of UniProt Q7Z7N9 (Q7Z7N9 whole entry, looked up): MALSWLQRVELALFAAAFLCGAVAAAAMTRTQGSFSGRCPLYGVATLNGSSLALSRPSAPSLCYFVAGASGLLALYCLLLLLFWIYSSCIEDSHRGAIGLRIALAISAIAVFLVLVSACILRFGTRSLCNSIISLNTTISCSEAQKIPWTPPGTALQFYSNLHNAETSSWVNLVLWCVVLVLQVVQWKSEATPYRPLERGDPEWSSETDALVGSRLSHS
Sequence of UniProt Q9Y4E8 (Q9Y4E8 whole entry, looked up): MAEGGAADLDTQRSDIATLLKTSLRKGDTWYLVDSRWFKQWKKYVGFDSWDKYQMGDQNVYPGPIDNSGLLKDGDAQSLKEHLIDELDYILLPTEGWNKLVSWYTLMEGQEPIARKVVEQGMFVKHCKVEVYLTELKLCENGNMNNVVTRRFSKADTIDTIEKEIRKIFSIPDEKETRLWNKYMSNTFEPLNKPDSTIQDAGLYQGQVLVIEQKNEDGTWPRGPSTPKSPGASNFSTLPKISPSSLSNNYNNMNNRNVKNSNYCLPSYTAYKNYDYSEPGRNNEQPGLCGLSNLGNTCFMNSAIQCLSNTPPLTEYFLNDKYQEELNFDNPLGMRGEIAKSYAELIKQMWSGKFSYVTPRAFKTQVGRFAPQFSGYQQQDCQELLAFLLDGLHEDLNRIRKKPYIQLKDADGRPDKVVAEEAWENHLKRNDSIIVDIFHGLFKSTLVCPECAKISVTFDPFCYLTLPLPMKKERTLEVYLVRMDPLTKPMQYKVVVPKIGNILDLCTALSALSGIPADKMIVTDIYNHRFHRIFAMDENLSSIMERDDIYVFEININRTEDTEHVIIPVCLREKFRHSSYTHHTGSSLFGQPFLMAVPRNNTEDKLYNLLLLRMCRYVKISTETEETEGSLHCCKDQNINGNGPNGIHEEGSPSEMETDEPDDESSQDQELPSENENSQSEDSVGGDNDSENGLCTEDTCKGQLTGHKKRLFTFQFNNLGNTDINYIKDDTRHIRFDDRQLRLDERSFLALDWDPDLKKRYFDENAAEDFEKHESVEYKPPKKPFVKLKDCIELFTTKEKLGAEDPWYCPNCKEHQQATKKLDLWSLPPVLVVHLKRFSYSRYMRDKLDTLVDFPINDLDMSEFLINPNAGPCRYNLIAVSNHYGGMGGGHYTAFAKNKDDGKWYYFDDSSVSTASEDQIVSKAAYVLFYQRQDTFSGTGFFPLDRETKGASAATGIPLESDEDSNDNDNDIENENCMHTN
Sequence of UniProt Q9H267 (Q9H267 whole entry, looked up): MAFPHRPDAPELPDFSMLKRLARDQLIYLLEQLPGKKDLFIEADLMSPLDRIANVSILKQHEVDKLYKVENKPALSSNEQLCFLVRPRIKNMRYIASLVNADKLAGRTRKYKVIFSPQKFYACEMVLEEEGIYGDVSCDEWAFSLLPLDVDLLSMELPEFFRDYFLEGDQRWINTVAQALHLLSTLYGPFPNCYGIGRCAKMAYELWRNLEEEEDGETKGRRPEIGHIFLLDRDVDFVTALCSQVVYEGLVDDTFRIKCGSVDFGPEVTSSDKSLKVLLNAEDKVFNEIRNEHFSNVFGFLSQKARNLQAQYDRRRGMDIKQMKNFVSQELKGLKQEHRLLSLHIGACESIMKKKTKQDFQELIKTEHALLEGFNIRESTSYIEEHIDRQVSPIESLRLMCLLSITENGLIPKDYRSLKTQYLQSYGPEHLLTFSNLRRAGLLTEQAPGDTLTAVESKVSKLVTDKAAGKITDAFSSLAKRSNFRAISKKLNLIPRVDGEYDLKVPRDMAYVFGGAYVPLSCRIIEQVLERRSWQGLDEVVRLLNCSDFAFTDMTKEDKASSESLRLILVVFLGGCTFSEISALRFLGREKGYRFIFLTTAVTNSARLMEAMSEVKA
Sequence of UniProt Q9UDW1 (Q9UDW1 whole entry, looked up): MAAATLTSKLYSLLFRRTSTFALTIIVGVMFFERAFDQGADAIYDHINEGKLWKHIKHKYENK

In the case of TSC2 (UniProt P49815), the log2 fold change in assay [1] is -0.09; in the assay with crizotinib, 0.065; in assay [2], -0.139; in assay [3] it was 0.218; with gandotinib, -0.091; with tozasertib, -0.172. For the same target, the log2 fold change in the assay with doramapimod is 0.09; in the assay with ispinesib it was 0.012.
For TTC33 (UniProt Q6PID6), the log2 fold change was 0.056 in assay [1]; -0.399 in the assay with crizotinib; -0.113 in [2]; 0.146 in assay [3]; 0.002 with duvelisib; -0.192 with gandotinib. Also, the results for the log2 fold change (in [4]; with doramapimod; with ispinesib) were -0.06, -0.15 and -0.095, respectively.
TRIM4 (UniProt Q9C037): the log2 fold change in assay [1] is 0.114; with crizotinib it was 0.045; in assay [2] it was 0.037; in assay [3] it was 0.061; in the assay with gandotinib it was -0.023; with tozasertib, 0.023. Moreover, the log2 fold change with doramapimod is 0.092; in the assay with ispinesib it was -0.033.
Regarding TMEM41A (UniProt Q96HV5), the log2 fold change was -0.023 in assay [1]; 0.139 with crizotinib; 0.137 in [2]; -0.001 with duvelisib; -0.044 in the assay with gandotinib; -0.138 with tozasertib. Besides, the log2 fold change was 0 in assay [4], 0.025 with doramapimod and 0.065 with ispinesib.
For TMEM161A (UniProt Q9NX61), the log2 fold change in [1] was -0.038; with crizotinib, -0.026; in [2], -0.006; in [3] it was 0.001; with duvelisib, -0.032; in the assay with gandotinib, -0.156. The log2 fold change is -0.145 with tozasertib, 0.051 in assay [4], -0.023 in the assay with doramapimod and -0.251 in the assay with ispinesib.
On to TTI2 (UniProt Q6NXR4), for which the log2 fold change in [1] is -0.066; in the assay with crizotinib it was -0.155; in [2] it was 0.028; in [3], 0.121; in the assay with duvelisib, -0.067; with tozasertib, 0.004. Moreover, the log2 fold change in [4] is 0.142; in the assay with doramapimod, 0.013; with ispinesib, -0.204.
In the case of UQCR10 (UniProt Q9UDW1), the log2 fold change is -0.036 in assay [1]; 0.079 in the assay with crizotinib; 0.071 in assay [2]; -0.043 in assay [3]; 0.089 in the assay with duvelisib; -0.403 (active) with gandotinib. Further, the log2 fold change with tozasertib is 0.013; in assay [4], 0.013; with doramapimod, -0.025; with ispinesib it was 0.095.
Consider USP15 (UniProt Q9Y4E8), for which the log2 fold change in assay [1] is 0.04; in the assay with crizotinib, -0.041; in [2], 0.05; in assay [3] it was -0.009; in the assay with duvelisib it was 0.01; with gandotinib it was -0.043. For the same target, the log2 fold change with tozasertib was 0.056; in assay [4], 0.063; with doramapimod, -0.045; with ispinesib, -0.036.
VPS33B (UniProt Q9H267): the log2 fold change is 0.05 in assay [1]; -0.182 in the assay with crizotinib; -0.022 in assay [2]; 0.063 in assay [3]; -0.004 with duvelisib; -0.114 with gandotinib. For the same target, the log2 fold change in the assay with tozasertib was 0.012; in assay [4], 0.085; with doramapimod it was -0.01; with ispinesib, -0.149.
For WDR46, A0A0G2JJL1, the log2 fold change in [1] was -0.119; with crizotinib, 0.086; in [2], -0.581; with duvelisib, -0.157; in the assay with tozasertib, 0.198; in assay [4] it was -0.125. Besides, the log2 fold change in the assay with doramapimod is 0.236.
For the target TMEM179B (UniProt Q7Z7N9), the log2 fold change in assay [1] was -0.005; in the assay with crizotinib it was -0.167; in assay [2], 0.101; in assay [3], -0.165; with gandotinib, -0.138; with tozasertib it was 0.032. In addition, the log2 fold change with doramapimod is 0.071; in the assay with ispinesib, -0.099.
In the case of TTC38 (UniProt Q5R3I4), the log2 fold change in [1] was -0.055; with crizotinib, -0.085; in assay [2], -0.085; in assay [3] it was -0.073; in the assay with duvelisib, -0.027; with gandotinib it was -0.031. The log2 fold change is 0 with tozasertib, 0.063 in assay [4], 0.73 (active) in the assay with doramapimod and 0.06 with ispinesib.
In the case of UBA52 (UniProt P62987), the log2 fold change was -0.065 in [1]; -0.02 with crizotinib; -0.909 (active) in assay [2]; 0.364 in assay [3]; 0.44 in the assay with gandotinib; 0.053 with tozasertib. The figures for the log2 fold change with doramapimod and with ispinesib were 0.118 and -0.165, respectively.
